Laboratory results: the supplement of paper PMC10981050
Where a name gives a salt, the structure may show the parent alone.

system: MARIMO; assay: cell viability relative to vehicle control; higher = less cytotoxic; settings: 10 µM; SRSF2 genotype: SRSF2 wt/wt
Outline: (§1)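 CRISPR-edited mutant clones and isogenic wild-type clones from four leukaemia lines were screened against Selleck bioactive, kinase and epigenetic probe libraries, with identity-inconsistent compounds excluded. Each compound was acoustically dispensed at a single 10 µM dose into 384-well plates holding 2000 cells in 50 µL medium per well. After 48 h the supernatant was removed and CellTiter-Glo luminescence was read. Viability was expressed as percent of the on-plate vehicle control and analysed in Genedata Screener.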

SMILES | cell viability [%]
c1ccc2c(c1)[I+]c1ccccc1-2 [Diphenyleneiodonium chloride (DPI)] | 25.4
CC(=O)OC12COC1CC(O)C1(C)C(=O)C(O)C3=C(C)C(O)CC(O)(C(OC(=O)c4ccccc4)C21)C3(C)C (configuration not stated) [10-DAB (10-Deacetylbaccatin)] | 108
COC(=O)C[C@](O)(CCC(C)(C)O)C(=O)O[C@@H]1C(OC)=C[C@]23CCCN2CCc2cc4c(cc2[C@H]13)OCO4 [Harringtonine] | 4.47
c1c2c(cc3c1OCO3)-c1cc3ccc4c(c3c[n+]1CC2)OCO4 [Coptisine chloride] | 99.8
O=S(=O)(CC1CS1)c1ccc(Oc2ccccc2)cc1 (configuration not stated) | 73.1
CC(NC(C)(C)C)C(=O)c1cccc(Cl)c1 (configuration not stated) [Amfebutamone (Bupropion) HCl] | 94.1
O=C1CCC[C@@H]2[C@H]3CCCN4CCC[C@@H](CN12)[C@@H]34 [Matrine ((+)-Matrine)] | 110
C=C[C@H]1CN2CC[C@H]1C[C@H]2[C@H](O)c1ccnc2ccccc12 [Cinchonidine] | 97.5
Cn1cc(C2=C(c3cn(C4CCN(Cc5ccccn5)CC4)c4ccccc34)C(=O)NC2=O)c2ccccc21 | 101
O=C(O)CNC(=O)c1c(O)c2ccccc2n(Cc2ccccc2)c1=O | 100
O=c1[nH]c2ccc(Cl)cc2c(N[C@@H]2CN3CCC2CC3)c1-c1nc2ccccc2[nH]1 | 0.36
NCC(O)c1ccc(O)cc1 (racemic) [(+,-)-Octopamine HCl] | 96.5
C=C1[C@H]2C[C@@]3([C@@H]1O)[C@@H](CC2=O)[C@]12[C@@H]4C[C@H]3[C@H]1N(CC)C[C@]4(C)CC[C@@H]2O [Songorine] | 98.8
COc1cc2c(cc1OC)[C@@H](Cc1ccc(O)c(Oc3cc4c(cc3OC)CCN(C)[C@@H]4Cc3ccc(O)cc3)c1)N(C)CC2.[O-][Cl+3]([O-])([O-])O [Liensinine perchlorate] | 66.8
CC(=O)O[C@H]1C(=O)[C@@]2(C)[C@H]([C@H](OC(=O)c3ccccc3)[C@]3(O)C[C@H](O)C(C)=C1C3(C)C)[C@]1(OC(C)=O)CO[C@@H]1C[C@@H]2O | 96.6
CC(C)[C@]12O[C@H]1[C@@H]1O[C@]13[C@]1(O[C@H]1C[C@H]1C4=C(CC[C@@]13C)C(=O)OC4)[C@@H]2O [Triptolide] | 6.31
CC1=C[C@]23C(=O)[C@@H](C=C(CO)[C@@H](O)[C@]2(O)[C@H]1O)[C@H]1[C@@H](C[C@H]3C)C1(C)C [Ingenol] | 107

system: MOLM14; assay: as above; settings: 10 µM; SRSF2 genotype: SRSF2 P95H/wt
Outline: as §1

SMILES | cell viability [%]
C/C(=C\c1csc(C)n1)[C@@H]1C[C@@H]2O[C@@H]2CCC[C@H](C)[C@H](O)[C@@H](C)C(=O)C(C)(C)[C@@H](O)CC(=O)O1 [Epothilone A] | 6.35
C[C@]12C=CC(=O)C=C1CC[C@@H]1[C@@H]2CC[C@@]2(C)[C@H]1CC[C@]2(C)O [Methandrostenolone] | 103
C#C[C@]1(O)C=C[C@H]2[C@@H]3CCC4=CC(=O)CC[C@@H]4[C@H]3CC[C@@]21CC [Gestodene] | 94.2
C/C=C\c1cc(OC)c(OC)cc1OC [Beta-Asarone] | 104
Cc1c(N)nc(C(CC(N)=O)NCC(N)C(N)=O)nc1C(=O)NC(C(=O)NC(C)C(O)C(C)C(=O)NC(C(=O)NCCc1nc(-c2nc(C(=O)NCCC[S+](C)C)cs2)cs1)C(C)O)C(O[C@@H]1O[C@@H](CO)[C@@H](O)[C@H](O)[C@@H]1O[C@H]1O[C@H](CO)[C@@H](O)[C@H](OC(N)=O)[C@@H]1O)c1cnc[nH]1 (some centres not stated) [Bleomycin sulfate] | 53.4
Cc1cccc(C(C)c2c[nH]cn2)c1C (configuration not stated) [Medetomidine HCl] | 101
CCC1(c2ccc(N)cc2)CCC(=O)NC1=O (configuration not stated) [Aminoglutethimide (Cytadren)] | 99.8
COc1cc2c(cc1O)CC1NCCc3cc(OC)c(O)c-2c31 (configuration not stated) [Norisoboldine] | 99.3
Cc1cccc(Cc2c[nH]cn2)c1C [Detomidine HCl] | 105
COC1=C[C@@H]2[C@@H]3Cc4ccc(OC)c(O)c4[C@]2(CCN3C)CC1=O [Sinomenine hydrochloride] | 98.5
CC(C)=CCCC(C)(O)C1CCC2(C)C1C(O)CC1C3(C)CCC(O)C(C)(C)C3C(OC3OC(CO)C(O)C(O)C3O)CC12C [(20R)-Ginsenoside Rh1] | 115
CN(C)C(=O)Oc1ccc[n+](C)c1 [Pyridostigmine Bromide (Mestinon)] | 96.6
C=CC1CN2CCC1CC2C(O)c1ccnc2ccccc12 (configuration not stated) [Cinchonine.cdx] | 95.8
CC[C@@H]1CN2CC[C@@]3(C(=O)Nc4ccccc43)[C@@H]2C[C@@H]1/C(=C\OC)C(=O)OC [Corynoxine] | 77.1
C[C@@]12C[C@@H](c3ccoc3)OC(=O)[C@@H]1CC[C@]1(C)[C@H]2[C@@H]2C=C[C@@]1(O)C(=O)O2 [Columbin] | 108
Nc1nc(N)nc(N)n1 [Melamine] | 90.1
O=C(/C=C/c1ccccc1)OC[C@H]1O[C@@H](O[C@@H]2OC=C[C@H]3[C@H](O)[C@@H]4O[C@]4(CO)[C@@H]23)[C@H](O)[C@@H](O)[C@@H]1O [Picroside I] | 101
Cc1cccc(C)c1NC1=NCCCS1 [Xylazine HCl] | 90.4

SMILES | cell viability [%]
c1ccc2c(c1)[I+]c1ccccc1-2 [Diphenyleneiodonium chloride (DPI)] | 3.2
CC(=O)OC12COC1CC(O)C1(C)C(=O)C(O)C3=C(C)C(O)CC(O)(C(OC(=O)c4ccccc4)C21)C3(C)C (configuration not stated) [10-DAB (10-Deacetylbaccatin)] | 111
COC(=O)C[C@](O)(CCC(C)(C)O)C(=O)O[C@@H]1C(OC)=C[C@]23CCCN2CCc2cc4c(cc2[C@H]13)OCO4 [Harringtonine] | 2.72
c1c2c(cc3c1OCO3)-c1cc3ccc4c(c3c[n+]1CC2)OCO4 [Coptisine chloride] | 96.2
O=S(=O)(CC1CS1)c1ccc(Oc2ccccc2)cc1 (configuration not stated) | 39.1
CC(NC(C)(C)C)C(=O)c1cccc(Cl)c1 (configuration not stated) [Amfebutamone (Bupropion) HCl] | 95.1
O=C1CCC[C@@H]2[C@H]3CCCN4CCC[C@@H](CN12)[C@@H]34 [Matrine ((+)-Matrine)] | 105
C=C[C@H]1CN2CC[C@H]1C[C@H]2[C@H](O)c1ccnc2ccccc12 [Cinchonidine] | 85.7
Cn1cc(C2=C(c3cn(C4CCN(Cc5ccccn5)CC4)c4ccccc34)C(=O)NC2=O)c2ccccc21 | 76.9
O=C(O)CNC(=O)c1c(O)c2ccccc2n(Cc2ccccc2)c1=O | 99.8
O=c1[nH]c2ccc(Cl)cc2c(N[C@@H]2CN3CCC2CC3)c1-c1nc2ccccc2[nH]1 | 0.07
NCC(O)c1ccc(O)cc1 (racemic) [(+,-)-Octopamine HCl] | 99.5
C=C1[C@H]2C[C@@]3([C@@H]1O)[C@@H](CC2=O)[C@]12[C@@H]4C[C@H]3[C@H]1N(CC)C[C@]4(C)CC[C@@H]2O [Songorine] | 102
COc1cc2c(cc1OC)[C@@H](Cc1ccc(O)c(Oc3cc4c(cc3OC)CCN(C)[C@@H]4Cc3ccc(O)cc3)c1)N(C)CC2.[O-][Cl+3]([O-])([O-])O [Liensinine perchlorate] | 50.4
CC(=O)O[C@H]1C(=O)[C@@]2(C)[C@H]([C@H](OC(=O)c3ccccc3)[C@]3(O)C[C@H](O)C(C)=C1C3(C)C)[C@]1(OC(C)=O)CO[C@@H]1C[C@@H]2O | 104
CC(C)[C@]12O[C@H]1[C@@H]1O[C@]13[C@]1(O[C@H]1C[C@H]1C4=C(CC[C@@]13C)C(=O)OC4)[C@@H]2O [Triptolide] | 2.33
CC1=C[C@]23C(=O)[C@@H](C=C(CO)[C@@H](O)[C@]2(O)[C@H]1O)[C@H]1[C@@H](C[C@H]3C)C1(C)C [Ingenol] | 111
